Assay results taken from PubChem BioAssay.
Where “and” joins values, the source holds several entries; their conditions need not be identical. Equal values may be shown once. Calls of active or inactive are those of the source.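 How the source made its calls, unless noted: active means thallium flux through the channel raised or lowered by more than 3 SD from vehicle-only wells, actives on both sides; inactive means the rest.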

What was measured:
[1] = polyglutamine-triggered caspase-3 activation inhibitors, cell-based (AID 1583); conditions: polyglutamine-induced caspase-3 activation, cell assay; stronger effect = higher value;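 tested at 10 µM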
[2] = suppressors of polyQ aggregation in yeast, 75Q-TubU reporter (AID 1593); conditions: Yeast 75Q polyglutamine aggregation reporter
[3] = inhibitors of mitochondrial cytochrome c release, biochemical, purified mitochondria (AID 1603); conditions: stronger effect = lower value;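 further: mouse liver mitochondria challenged with calcium chloride; signal normalized to the plate average as 100%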
[4] = inhibitors of polyQ protein aggregation (AID 1604); conditions: polyglutamine-induced protein aggregation inhibition assay; stronger effect = higher value; tested at 2.5 µM
[5] = enhancers of glutamate uptake in motor neurons, MN-1 cell line (AID 1612); conditions: MN-1 motor neuron cells, stronger effect = higher value;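 further: tested at 1 µM final; 0% = mean of DMSO vehicle wells on each plate; positive means more glutamate uptake than control and negative means less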
[6] = Cy5 fluorescence interference with SSB-bound oligo, artefact control for HCV NS3 helicase inhibitor project, biochemical, NIH Clinical Collection, E. coli SSB (AID 743268; call rule not given here)
[7] = test system: Hepatitis C virus NS3 helicase; assay: HCV NS3 helicase inhibitors, primary screen, biochemical, fluorescence polarization, NIH Clinical Collection (AID 743270; call rule not given here); conditions: NS3 helicase binding to Cy5-dT15 DNA, stronger effect = higher value, concentration not given here
[8] = molecular target: Single-stranded DNA-binding protein (Escherichia coli (strain K12)) (UniProt P0AGE0); assay: E. coli SSB displacement from DNA, counter-screen for HCV NS3 helicase inhibitor project, biochemical, fluorescence polarization, NIH Clinical Collection (AID 743271; in the data active means inhibition above about 28%); conditions: stronger effect = higher value, concentration not given here
[9] = fluorescence interference in NS3h assay format, artefact control for HCV NS3 helicase inhibitor project, biochemical, NIH Clinical Collection (AID 743272; call rule not given here;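 further: HCV NS3 helicase with a Cy5 labelled single stranded DNA probe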); conditions: fluorescence interference counterscreen, stronger effect = lower value
[10] = viability rescue of complex I mutant cybrids, primary screen, cell-based, galactose medium, ATP luminescence (AID 1645843;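 active means z-score of at least 1.8 in each of two replicates, scored against plate mean and spread of sample wells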;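 further: positive z means more ATP and so rescue of galactose-driven cybrid death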); conditions: complex I mutant cybrid cells, 72 h, stronger effect = higher value
F380Y/beta4 = assay: modulators of BK channel variants, profiling panel, selectivity assay, cell-based, U2OS BacMam, thallium flux, beta subunits (AID 1259406); conditions: at 30 µM;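 further: initial slope of Thallos dye fluorescence rise after thallium is added; log ratio against the mean of 0.3% DMSO vehicle wells on the same plate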
[11] = molecular target: Calcium-activated potassium channel subunit alpha-1 (Homo sapiens) + Leucine-rich repeat-containing protein 26 (Homo sapiens) (UniProt Q12791+Q2I0M4); assay: as above; conditions: F380Y/Slo1WT/gamma1, at 30 µM
Chain of Calcium-activated potassium channel subunit alpha-1 (Homo sapiens) + Leucine-rich repeat-containing protein 26 (Homo sapiens) (Q2I0M4 whole entry, looked up, one chain of several): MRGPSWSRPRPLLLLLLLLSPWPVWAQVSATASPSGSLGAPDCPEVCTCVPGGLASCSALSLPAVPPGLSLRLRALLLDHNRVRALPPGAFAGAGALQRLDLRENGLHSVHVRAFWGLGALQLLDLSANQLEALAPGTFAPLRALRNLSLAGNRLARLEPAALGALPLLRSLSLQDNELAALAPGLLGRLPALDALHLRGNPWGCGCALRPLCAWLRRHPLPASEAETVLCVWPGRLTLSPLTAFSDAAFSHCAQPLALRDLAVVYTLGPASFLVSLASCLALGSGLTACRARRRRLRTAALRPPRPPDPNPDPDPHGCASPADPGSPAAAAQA

R275C = assay: as above; conditions: at 30 µM
R275C/beta1 = assay: as above; conditions: at 30 µM
R275C/beta2Delta = assay: as above; conditions: at 30 µM
R275C/beta4 = assay: as above; conditions: at 30 µM
R275C/Slo1WT/beta2 = assay: as above; conditions: at 30 µM
[12] = LFS_MB_P medulloblastoma growth inhibition, cell-based, chromothripsis tumors, cisplatin or BGB combos (AID 1671449; in the data active means inhibition above about 80%;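 further: cells exposed for 96 hours; 0% = vehicle DMSO and 100% = killing by high DMSO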); conditions: LFS_MB_P medulloblastoma cells
[13] = HDN33 neuroblastoma growth inhibition, cell-based, chromothripsis tumors, cisplatin or BGB combos (AID 1671450; in the data active means inhibition above about 80%;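 further: cells exposed to compound for four days; 0% = vehicle DMSO and 100% = cell killing by high DMSO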); conditions: HDN33 neuroblastoma cells, stronger effect = higher value
[14] = HTB85 osteosarcoma cell growth inhibition, synergistic combos for chromothripsis tumors, BGB or cisplatin IC20 combos (AID 1671453; in the data active means inhibition above about 80%;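 further: cells exposed for 96 hours before readout; 0% = vehicle DMSO and 100% = high DMSO killing control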); conditions: HTB85 osteosarcoma cells, drug combinations, stronger effect = higher value

c1ccc(CC2=NCCN2)cc1 showed an inhibition [1] of 7.62%, a score [2] of 1.26 and a cytochrome c release ratio [3] of 1.14. The inhibition of aggregation [4] was 87%, the glutamate uptake change [5] was 1.58% and the fluorescence ratio [6] was 1.05 (inactive). The inhibition [7] was -2.27% (inactive), the inhibition [8] was -0.48% (inactive) and the fluorescence ratio [9] was 1.01 (inactive). The z-score [10] was 0.495 (inactive), the log fold change Tl+ flux (F380Y/beta4) was -0.03 (inactive) and the log fold change Tl+ flux [11] was -0.0313 (inactive). For the same molecule, the log fold change Tl+ flux (R275C) was -0.0482 (inactive), the log fold change Tl+ flux (R275C/beta1) was 0.0322 (inactive) and the log fold change Tl+ flux (R275C/beta2Delta) was -0.00877 (inactive). The log fold change Tl+ flux (R275C/beta4) was 0.0215 (inactive) and the log fold change Tl+ flux (R275C/Slo1WT/beta2) was 0.0521 (inactive).

For c1ccc([C@H]2CN3CCSC3=N2)cc1, the inhibition [1] was 60.8%, the score [2] was 1.41 and the cytochrome c release ratio [3] was 0.88. For the same molecule, the inhibition of aggregation [4] was 72.2%, the glutamate uptake change [5] was 4.54% and the z-score [10] was 0.83 (inactive) and -0.1 (inactive).

In the case of CCOC(=O)[C@H](CCc1ccccc1)N[C@H]1CCc2ccccc2N(CC(=O)O)C1=O, the fluorescence ratio [6] was 1.03 (inactive), the inhibition [7] was -1.98% (inactive) and the inhibition [8] was 2.98% (inactive). The fluorescence ratio [9] was 1.04 (inactive), the z-score [10] was 0.145 (inactive) and the log fold change Tl+ flux (F380Y/beta4) was 0.0138 (inactive). For the same molecule, the log fold change Tl+ flux [11] was 0.0131 (inactive), the log fold change Tl+ flux (R275C) was 0.0199 (inactive) and the log fold change Tl+ flux (R275C/beta1) was -0.0262 (inactive). The log fold change Tl+ flux (R275C/beta2Delta) was 0.041 (inactive), the log fold change Tl+ flux (R275C/beta4) was -0.0252 (inactive) and the log fold change Tl+ flux (R275C/Slo1WT/beta2) was -0.00529 (inactive).

In the case of CC[C@H]1CN2CCc3cc(OC)c(OC)cc3[C@@H]2C[C@@H]1C[C@H]1NCCc2cc(OC)c(OC)cc21, the z-score [10] was -0.955 (inactive).

Work on O=C1CCC(N2C(=O)c3ccccc3C2=O)C(=O)N1 (centres undefined) yielded an inhibition [1] of 8.81%, a score [2] of 1.27 and a cytochrome c release ratio [3] of 1.09. For the same molecule, the inhibition of aggregation [4] was 81%, the glutamate uptake change [5] was -12.1% and the fluorescence ratio [6] was 1.04 (inactive). The inhibition [7] was -1.36% (inactive), the inhibition [8] was -1.24% (inactive) and the fluorescence ratio [9] was 0.99 (inactive). The log fold change Tl+ flux (F380Y/beta4) was 0.0329 (inactive), the log fold change Tl+ flux [11] was -0.00962 (inactive) and the log fold change Tl+ flux (R275C) was 0.0291 (inactive). The log fold change Tl+ flux (R275C/beta1) was -0.0697 (inactive), the log fold change Tl+ flux (R275C/beta2Delta) was 0.0347 (inactive) and the log fold change Tl+ flux (R275C/beta4) was -0.108 (inactive). For the same molecule, the log fold change Tl+ flux (R275C/Slo1WT/beta2) was -0.0685 (inactive).

CN1C(C(=O)Nc2ccccn2)=C(O)c2ccccc2S1(=O)=O showed an inhibition [1] of -2.37%, a score [2] of 0.27 and a cytochrome c release ratio [3] of 1.16. The inhibition of aggregation [4] was 83.1%, the glutamate uptake change [5] was -13.7% and the fluorescence ratio [6] was 1.01 (inactive). The inhibition [7] was 1.98% (inactive), the inhibition [8] was 1.44% (inactive) and the fluorescence ratio [9] was 0.98 (inactive). For the same molecule, the log fold change Tl+ flux (F380Y/beta4) was -0.0159 (inactive), the log fold change Tl+ flux [11] was 0.00877 (inactive) and the log fold change Tl+ flux (R275C) was 0.0414 (inactive). The log fold change Tl+ flux (R275C/beta1) was 0.0251 (inactive), the log fold change Tl+ flux (R275C/beta2Delta) was -0.00889 (inactive) and the log fold change Tl+ flux (R275C/beta4) was 0.00622 (inactive). The log fold change Tl+ flux (R275C/Slo1WT/beta2) was -0.000416 (inactive).

For CCCCCN=C(N)N/N=C/c1c[nH]c2ccc(OC)cc12, the fluorescence ratio [6] was 0.7 (active), the inhibition [7] was 8.32% (inactive) and the inhibition [8] was 7.6% (inactive). For the same molecule, the fluorescence ratio [9] was 0.88 (inactive).

In the case of CCC(C)(C)C(=O)O[C@H]1C[C@@H](C)C=C2C=C[C@H](C)[C@H](CC[C@@H]3C[C@@H](O)CC(=O)O3)[C@H]21, the fluorescence ratio [6] was 1.04 (inactive), the inhibition [7] was -1.36% (inactive) and the inhibition [8] was 6.39% (inactive). For the same molecule, the fluorescence ratio [9] was 0.92 (inactive), the z-score [10] was -1.4 (inactive) and -0.73 (inactive) and -0.85 (inactive) and the log fold change Tl+ flux (F380Y/beta4) was -0.0747 (inactive). For the same molecule, the log fold change Tl+ flux [11] was 0.0806 (active), the log fold change Tl+ flux (R275C) was 0.0702 (inactive) and the log fold change Tl+ flux (R275C/beta1) was 0.116 (active). The log fold change Tl+ flux (R275C/beta2Delta) was 0.0611 (inactive), the log fold change Tl+ flux (R275C/beta4) was 0.067 (inactive) and the log fold change Tl+ flux (R275C/Slo1WT/beta2) was -0.0513 (inactive).

Nc1nc2c(ncn2COCCO)c(=O)[nH]1 gave an inhibition [1] of 6.39%, a score [2] of 1.1 and a cytochrome c release ratio [3] of 1.05. For the same molecule, the inhibition of aggregation [4] was 51.5%, the glutamate uptake change [5] was 13.5% and the inhibition ([12]; at 0.5 µM, stronger effect = higher value) was -27.5% (inactive) and -23.8% (inactive). The inhibition ([12]; measured here: combination with BGB IC20, at 0.005 µM) was -0.211% and -20%, the inhibition ([12]; measured here: combination with BGB IC40, at 0.005 µM) was -37.2% and -37.3% and the inhibition ([12]; measured here: combination with BGB IC40, at 0.05 µM) was -22.3% and -50.5%. For the same molecule, the inhibition ([12]; measured here: combination with cisplatin, at 0.5 µM, stronger effect = higher value) was -35.1% and -39.9%, the inhibition ([12]; measured here: combination with cisplatin, at 5 µM, stronger effect = higher value) was -19.1% and -38.4% and the inhibition ([13]; BGB combo, at 5 µM) was -39.6% and -25.3%. For the same molecule, the inhibition ([13]; at 0.5 µM) was -44.3% (inactive) and -13.8% (inactive), the inhibition ([13]; cisplatin combo, at 5 µM) was -30.4% and 3.02% and the inhibition ([13]; measured here: with BGB IC20 combination, at 0.5 µM) was -44% and -16%. The inhibition ([13]; measured here: with cisplatin IC20 combination, at 0.5 µM) was -44.9% and -2.15%, the inhibition ([13]; single agent, at 5 µM) was -49.5% and 10.3% and the inhibition ([14]; at 0.5 µM) was -30.1% (inactive) and -6.85% (inactive). For the same molecule, the inhibition ([14]; measured here: with BGB IC20, at 0.5 µM) was -40.8% and -11.5%, the inhibition ([14]; measured here: with BGB IC20, at 5 µM) was -33.7% and -9.07% and the inhibition ([14]; measured here: with cisplatin IC20, at 0.5 µM) was -27.1% and -11.3%. For the same molecule, the inhibition ([14]; measured here: with cisplatin IC20, at 5 µM) was -43.1% and -41.4%, the inhibition ([14]; single agent, at 5 µM) was -42.6% and 2.37% and the log fold change Tl+ flux (F380Y/beta4) was -0.0606 (inactive). The log fold change Tl+ flux [11] was -0.0276 (inactive), the log fold change Tl+ flux (R275C) was -0.024 (inactive) and the log fold change Tl+ flux (R275C/beta1) was -0.0244 (inactive). For the same molecule, the log fold change Tl+ flux (R275C/beta2Delta) was -0.00892 (inactive), the log fold change Tl+ flux (R275C/beta4) was 0.0324 (inactive) and the log fold change Tl+ flux (R275C/Slo1WT/beta2) was 0.0456 (inactive).

Work on N=C(N)c1ccc(OCCCCCOc2ccc(C(=N)N)cc2)cc1 yielded an inhibition [1] of -13.3%, a score [2] of 0.69 and a cytochrome c release ratio [3] of 2.1. The inhibition of aggregation [4] was 62.8%, the glutamate uptake change [5] was 6.93% and the z-score [10] was -0.685 (inactive).

In the case of CN(C)CCCN1c2ccccc2CCc2ccc(Cl)cc21, the inhibition [1] was -18.9%, the score [2] was 0.98 and the cytochrome c release ratio [3] was 1.15. The inhibition of aggregation [4] was 66.7%, the glutamate uptake change [5] was 6.78% and the fluorescence ratio [6] was 1 (inactive). The inhibition [7] was -3.18% (inactive), the inhibition [8] was 0.29% (inactive) and the fluorescence ratio [9] was 1 (inactive). The z-score [10] was -1.52 (inactive) and -1.25 (inactive) and -0.78 (inactive), the log fold change Tl+ flux (F380Y/beta4) was 0.151 (active) and the log fold change Tl+ flux [11] was -0.0105 (inactive). For the same molecule, the log fold change Tl+ flux (R275C) was 0.0284 (inactive), the log fold change Tl+ flux (R275C/beta1) was 0.00748 (inactive) and the log fold change Tl+ flux (R275C/beta2Delta) was -0.0594 (inactive). For the same molecule, the log fold change Tl+ flux (R275C/beta4) was 0.278 (active) and the log fold change Tl+ flux (R275C/Slo1WT/beta2) was -0.0809 (inactive).

For CCN(CCO)CCCC(C)Nc1ccnc2cc(Cl)ccc12 (centres undefined), the inhibition [1] was -6.7%, the score [2] was 1.54 and the cytochrome c release ratio [3] was 0.8. It also gave an inhibition of aggregation [4] of 27.4% and a glutamate uptake change [5] of 0%.

CC1Cc2ccccc2N1NC(=O)c1ccc(Cl)c(S(N)(=O)=O)c1 (centres undefined) gave an inhibition [1] of 11.1%, a score [2] of 1.1 and a cytochrome c release ratio [3] of 0.89. For the same molecule, the inhibition of aggregation [4] was 85.9%, the glutamate uptake change [5] was -15% and the fluorescence ratio [6] was 0.31 (active). The inhibition [7] was 0.45% (inactive), the inhibition [8] was 1.05% (inactive) and the fluorescence ratio [9] was 0.97 (inactive). For the same molecule, the z-score [10] was 0.635 (inactive) and 0.155 (inactive), the log fold change Tl+ flux (F380Y/beta4) was 0.0552 (inactive) and the log fold change Tl+ flux [11] was -0.0185 (inactive). The log fold change Tl+ flux (R275C) was 0.0209 (inactive), the log fold change Tl+ flux (R275C/beta1) was 0.0126 (inactive) and the log fold change Tl+ flux (R275C/beta2Delta) was -0.00869 (inactive). For the same molecule, the log fold change Tl+ flux (R275C/beta4) was 0.00861 (inactive) and the log fold change Tl+ flux (R275C/Slo1WT/beta2) was -0.000687 (inactive).
